An excerpt weighted towards active compounds, which were near 5.9% of everything screened.
TGFb inhibitor = TGF-b pathway inhibition. AID 588855. Potency, µM (top dose mostly 46.1 µM), most hits filed as inhibitors. 410,000 tested, 1.2% active. HepG2 CAGA-GFP TGF-b/SMAD3 reporter, GFP fluorescence, 18 h; TGF-beta stimulated, 500 pg/mL final; also: nearly all actives have a fitted effect of over 65% in size
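Inhibition of TGF-beta-driven CAGA-GFP reporter expression in HEPG2 cells is measured by cellular GFP fluorescence after 18 h stimulation with 500 pg/mL recombinant TGF-beta in 1% FBS medium at 37 degrees C.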
S2 tox = reduces viability in counter-screen for ATXN expression inhibitors. S2 cells (HEK-293 line with an ATXN2-luciferase reporter) viability, CellTiter-Fluor protease fluorescence, 24 h. Potency, µM (highest dose often 56.7 µM), most hits filed as cytotoxic. 400,000 tested, 0.49% active. AID 651635; also: nearly all actives have a fitted effect of over 40% in size
KB-3-1 cytotox = kills parental KB-3-1 adenocarcinoma cells; Potency, µM (highest dose often 46.1 µM), most hits filed as cytotoxic; 400,000 tested, 1.4% active; KB-3-1 viability, CellTiter-Glo ATP luminescence, 72 h; also: nearly all actives have a fitted effect of over 60% in size
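KB-3-1 parental drug-naive adenocarcinoma cells in DMEM/10% FBS, incubated 72 h at 37 C with pin-transferred compounds across a concentration series. Viability by CellTiter-Glo luminescence; concentration-response curves fitted after normalization.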
KB-V1 MDR tox = KB-V1 MDR subline cytotoxicity; Potency, µM (doses to about 46.1 µM), usual class: cytotoxic; KB-V1 MDR cells viability, CellTiter-Glo, 72 h; AID 1347076; 400,000 tested, 3.4% active; also: nearly all actives have a fitted effect of over 60% in size
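KB-V1, DMEM (no phenol red) + 10% FBS; cpd pin-transferred, titration series; 72 h, 37 degrees C; CellTiter-Glo, luminescence. Data normalized, curve-fit.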
HepG2 viability = HepG2 cytotoxicity, counter-screen for TGF-b inhibitors. HepG2 CAGA-GFP viability, ATP luminescence, 18 h. Potency, µM (titrated, usually from 46.1 µM), hits mostly cytotoxic. 410,000 tested, 0.76% active. AID 588856
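CellTiter-Glo luminescence gave cytotoxicity after 18 hours at 37 degrees C. The cells were HepG2 CAGA-GFP in 1% FBS DMEM, stimulated with 500 pg/mL TGF-beta after compound addition. %Activity was normalised to no-cell wells (complete cell-killing) and DMSO (no toxicity), and curves were fitted and classified.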
ATXN2 expr inh = ATXN2 expression inhibition; HEK-293 ATXN2-luciferase reporter, luminescence, 24 h; 360,000 tested, 0.72% active; Potency, µM (titrated, usually from 57 µM), hits mostly inhibitors; also: nearly all actives have a fitted effect of over 55% in size
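ATXN2-luciferase reporter cells (luciferase flanked by upstream and downstream ATXN2 gene portions) were treated 24 h at 37 °C with compounds at up to 57 uM. SteadyGlo luminescence gave expression; GF-AFC fluorescence gave viability.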
Numbers stand for hits; ! = a repeat was not active. Calls follow the shape of the dose curve; as a rule, active = well fitted curve in the direction sought with a large enough effect; inconclusive = small, poorly fitted or top-dose-only effect, or another doubt; inactive = no such curve, though single readings can be large; an effect the other way counts as inactive or inconclusive.

Screening Cc1nnc2sc(-c3cccc4ccccc34)nn12 returned TGFb inhibitor inactive, S2 tox inactive, KB-3-1 cytotox 7.3µM, KB-V1 MDR tox 5.2µM, HepG2 viability inactive and ATXN2 expr inh inactive.
Screening COc1ccc(CCNc2oc(COc3ccccc3)nc2C#N)cc1 returned TGFb inhibitor inactive, S2 tox inactive, KB-3-1 cytotox inactive, KB-V1 MDR tox 16µM, HepG2 viability inactive and ATXN2 expr inh inactive.
Screening Cc1ccc(Cl)cc1N1CCN(C(=O)c2sc3nc4n(c(=O)c3c2C)CCC4)CC1 returned TGFb inhibitor inactive, KB-3-1 cytotox inactive, KB-V1 MDR tox inactive and HepG2 viability inactive.
Screening COCCCNC(=O)C1CCN(c2cc(C)nc3c(-c4ccc(Cl)cc4)c(C)nn23)CC1 returned TGFb inhibitor inactive, S2 tox inconclusive, KB-3-1 cytotox inactive, KB-V1 MDR tox inactive, HepG2 viability inactive and ATXN2 expr inh inactive.
Screening CCc1nc(N2CCN(C(=O)c3ccccc3)CC2)c(C#N)c2c1COC(C)(C)C2 returned TGFb inhibitor inactive, S2 tox inactive, KB-3-1 cytotox inconclusive, KB-V1 MDR tox inconclusive, HepG2 viability inactive and ATXN2 expr inh inactive.
`O=C(CNC(=O)c1ccc(Br)cc1)N/N=C/c1ccc[nH]1` gave TGFb inhibitor inactive, S2 tox inactive, KB-3-1 cytotox inactive, KB-V1 MDR tox inactive, HepG2 viability inactive and ATXN2 expr inh inactive.
Cc1ccc(Nc2nc(-c3ccccc3)nc3ccccc23)cc1 was read as TGFb inhibitor inconclusive, S2 tox inconclusive, KB-3-1 cytotox inactive, KB-V1 MDR tox inconclusive, HepG2 viability inactive and ATXN2 expr inh inconclusive.
CCc1cc(-c2nc(N)ncc2-c2ccc(Br)cc2)c(O)cc1OC was read as TGFb inhibitor inconclusive, S2 tox inactive, KB-3-1 cytotox inactive, KB-V1 MDR tox inactive, HepG2 viability 22µM and ATXN2 expr inh inactive.
For N#Cc1c(C(F)(F)F)cc(-c2cccs2)nc1SCC(=O)Nc1cccc(C(F)(F)F)c1 the results were TGFb inhibitor inactive, S2 tox inactive, KB-3-1 cytotox inactive, KB-V1 MDR tox inactive, HepG2 viability inactive and ATXN2 expr inh inactive.
Cc1ccc(C)c(N(C(=O)Cc2cccs2)C(C(=O)NC2CCCC2)c2ccc(C)o2)c1 (stereo not given) was read as TGFb inhibitor inactive, S2 tox inactive, KB-3-1 cytotox inactive, KB-V1 MDR tox inconclusive, HepG2 viability inactive and ATXN2 expr inh inactive.
For COCCN(CC(=O)Nc1ccccc1C(F)(F)F)C(=O)/C=C/c1cc(Cl)c2c(c1)OCCO2 the results were TGFb inhibitor inactive, S2 tox inactive, KB-3-1 cytotox inactive, KB-V1 MDR tox 3.7µM, HepG2 viability inactive and ATXN2 expr inh inactive.
COc1ccc(OCC(=O)N/N=C/c2ccc(O[C@@H]3O[C@H](CO)[C@@H](O)[C@H](O)[C@H]3O)cc2)cc1 was read as TGFb inhibitor inactive, S2 tox inactive, KB-3-1 cytotox 3.66µM, KB-V1 MDR tox inactive, HepG2 viability inactive and ATXN2 expr inh inactive.
`CCOc1ccc(CCNC(=O)c2cc3sc(Cl)cc3n2C)cc1OCC` gave TGFb inhibitor inactive, S2 tox inconclusive, KB-3-1 cytotox inconclusive, KB-V1 MDR tox inactive, HepG2 viability inactive and ATXN2 expr inh inactive.
For CC(=O)N(C)c1ccc(N=Cc2cc3c(cc2[N+](=O)[O-])OCO3)cc1 the results were TGFb inhibitor inactive, S2 tox inactive, KB-3-1 cytotox inactive, KB-V1 MDR tox inactive, HepG2 viability inactive and ATXN2 expr inh inactive.
`CC1(C(=O)NCc2cccs2)Cc2c(-c3ccc(C(N)=O)cc3)ccnc2O1` (stereo not given) gave TGFb inhibitor inactive, S2 tox inactive, KB-3-1 cytotox 14.6µM, KB-V1 MDR tox inactive, HepG2 viability inactive and ATXN2 expr inh inactive.
For Cc1[nH]c(-c2ccc(F)cc2)cc1C(=O)N1CCN(c2ccc(Cl)cc2)CC1 the results were TGFb inhibitor inconclusive, S2 tox inconclusive, KB-3-1 cytotox inactive, KB-V1 MDR tox inactive, HepG2 viability inactive and ATXN2 expr inh 14µM.
Cc1ccc(NCc2ccccc2OCc2ccccc2F)cc1 was read as TGFb inhibitor inactive, S2 tox inactive, KB-3-1 cytotox inactive, KB-V1 MDR tox inactive, HepG2 viability inactive and ATXN2 expr inh inactive.
Oc1cc(NCc2cccnc2)ccc1-c1nc2ccccc2o1 was read as TGFb inhibitor inactive, S2 tox inactive, KB-3-1 cytotox inconclusive, KB-V1 MDR tox inconclusive, HepG2 viability inactive and ATXN2 expr inh inactive.
Screening Cc1ccc(C2NC(=O)c3ccccc3N2)s1 (stereo not given) returned TGFb inhibitor inactive, S2 tox inactive, KB-3-1 cytotox 4.6µM, KB-V1 MDR tox 7.3µM, HepG2 viability inactive and ATXN2 expr inh inactive.
For COc1cccc(-c2nn(C)c3sc(C(=O)Nc4ccc5c(c4)OCCO5)cc23)c1 the results were TGFb inhibitor inactive, S2 tox inactive, KB-3-1 cytotox inactive, KB-V1 MDR tox 18µM, HepG2 viability inactive and ATXN2 expr inh inactive.
Screening CCN(CC(=O)NCc1ccc(F)cc1)C(=O)COc1ccc(C)c(C)c1 returned TGFb inhibitor inactive, S2 tox inactive, KB-3-1 cytotox inactive, KB-V1 MDR tox 18µM, HepG2 viability inactive and ATXN2 expr inh inactive.
Cc1ccc(OCC(=O)N(Cc2cccs2)C2CCS(=O)(=O)C2)cc1 (stereo not given) was read as TGFb inhibitor inactive, S2 tox inactive, KB-3-1 cytotox inactive, KB-V1 MDR tox inconclusive, HepG2 viability inactive and ATXN2 expr inh inactive.
For COc1c(Cl)cccc1-c1cn2ccccc2n1 the results were TGFb inhibitor inconclusive, S2 tox inactive, KB-3-1 cytotox inactive, KB-V1 MDR tox 11.6µM, HepG2 viability inactive and ATXN2 expr inh inactive.
Screening O=C(C1CCN(S(=O)(=O)Cc2ccccc2)CC1)N1CCN(c2ccccc2)CC1 returned TGFb inhibitor inactive, S2 tox inactive, KB-3-1 cytotox inactive, KB-V1 MDR tox inactive, HepG2 viability inactive and ATXN2 expr inh inactive.
For COc1ccc2c(c1OC)CN1CCc3cc4c(cc3[C@@H]1[C@@H]2O)OCO4 the results were TGFb inhibitor inactive, S2 tox inactive, KB-3-1 cytotox inactive, KB-V1 MDR tox inactive, HepG2 viability inactive and ATXN2 expr inh inactive.
For CN(C)c1ccc(C(CNS(=O)(=O)c2ccc3ccccc3c2)c2c[nH]c3ccccc23)cc1 (stereo not given) the results were TGFb inhibitor inconclusive, S2 tox inactive, KB-3-1 cytotox inactive, KB-V1 MDR tox 15µM, HepG2 viability inactive and ATXN2 expr inh inactive.
`CCC(c1nnnn1Cc1ccco1)N(Cc1ccccc1OC)Cc1cc2cc(C)ccc2[nH]c1=O` (stereo not given) gave TGFb inhibitor inactive, S2 tox inactive, KB-3-1 cytotox inactive, KB-V1 MDR tox 13µM, HepG2 viability inactive and ATXN2 expr inh inactive.
`C=CCSc1nsc(NC(=O)Nc2ccc(F)cc2)n1` gave TGFb inhibitor 6.3µM, S2 tox 8.9µM, KB-3-1 cytotox inconclusive, KB-V1 MDR tox 21µM, HepG2 viability inactive and ATXN2 expr inh inconclusive.
Screening CCCCn1cnc2c([nH]c3cc(OC)ccc32)c1=O returned TGFb inhibitor inactive, S2 tox inactive, KB-3-1 cytotox inactive, KB-V1 MDR tox inconclusive, HepG2 viability inactive and ATXN2 expr inh inactive.

High-throughput results from PubChem.
